Inconclusive results are not listed. Activity calls are given as the source filed them. Unless noted, calls come from the whole dose curve; as a rule, active = well fitted curve in the direction sought with a large enough effect; inconclusive = small, poorly fitted or top-dose-only effect, or another doubt; inactive = no such curve, though single readings can be large; an effect the other way counts as inactive or inconclusive.
What was measured:
[1] = molecular target: Glucocorticoid receptor (Homo sapiens) (UniProt P04150); assay: qHTS assay for small molecule agonists of glucocorticoid receptor signaling (AID 588532; active = well fitted curve in the direction sought with a large enough effect in the signal ratio, with a control signal flat; the % refers to the signal ratio;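 note: 100% = dexamethasone at 0.1 µM and 0% = DMSO only wells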); details: HeLa MMTV-bla, beta-lactamase ratio, agonist, 18 h; stronger effect = higher value; percent of dexamethasone control, DMSO zero
Chain of Glucocorticoid receptor (Homo sapiens) (P04150 whole entry, looked up): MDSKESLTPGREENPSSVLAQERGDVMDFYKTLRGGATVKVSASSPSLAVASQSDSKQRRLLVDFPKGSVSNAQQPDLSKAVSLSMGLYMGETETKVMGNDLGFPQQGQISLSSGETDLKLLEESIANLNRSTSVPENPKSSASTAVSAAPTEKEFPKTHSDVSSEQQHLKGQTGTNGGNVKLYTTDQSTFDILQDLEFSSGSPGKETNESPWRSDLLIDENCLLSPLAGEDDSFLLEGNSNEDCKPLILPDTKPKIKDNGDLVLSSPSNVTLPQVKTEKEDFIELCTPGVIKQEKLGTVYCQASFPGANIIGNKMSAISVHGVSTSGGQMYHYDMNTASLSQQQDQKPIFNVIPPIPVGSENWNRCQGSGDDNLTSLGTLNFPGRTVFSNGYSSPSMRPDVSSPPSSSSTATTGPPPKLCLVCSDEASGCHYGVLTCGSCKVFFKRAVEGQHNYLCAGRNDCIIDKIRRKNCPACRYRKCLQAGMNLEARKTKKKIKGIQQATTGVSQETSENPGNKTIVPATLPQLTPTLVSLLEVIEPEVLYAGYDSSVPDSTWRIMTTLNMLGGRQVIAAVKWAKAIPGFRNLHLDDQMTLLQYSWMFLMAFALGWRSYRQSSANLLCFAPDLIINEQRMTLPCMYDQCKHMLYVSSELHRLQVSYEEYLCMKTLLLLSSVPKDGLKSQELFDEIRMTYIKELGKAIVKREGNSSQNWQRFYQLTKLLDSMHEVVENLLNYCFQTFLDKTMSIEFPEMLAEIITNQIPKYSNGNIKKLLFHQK
How it was run: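 MMTV-bla HeLa, beta-lactamase reporter; medium with 1% charcoal/dextran-stripped FBS; cpds up to 92 uM, 18 h, 37 C; CCF4 readout 460/530 nm; Hill fit → EC50, efficacy vs 0.1 uM dexamethasone = 100%.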

[2] = qHTS assay for small molecule agonists of retinoid X receptor alpha signaling (AID 588544; calls by dose curve;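 for activation: 0% = DMSO basal wells and 100% = reference agonist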); details: HEK293T RXRa-UAS-bla, beta-lactamase reporter, 18 h; 530 nm emission
[3] = molecular target: Retinoic acid receptor RXR-alpha (Homo sapiens) (UniProt P19793); assay: as above; details: HEK293T RXRa-UAS-bla, beta-lactamase reporter, 18 h; series mostly up to 76.7 µM
Chain of Retinoic acid receptor RXR-alpha (Homo sapiens) (P19793 whole entry, looked up): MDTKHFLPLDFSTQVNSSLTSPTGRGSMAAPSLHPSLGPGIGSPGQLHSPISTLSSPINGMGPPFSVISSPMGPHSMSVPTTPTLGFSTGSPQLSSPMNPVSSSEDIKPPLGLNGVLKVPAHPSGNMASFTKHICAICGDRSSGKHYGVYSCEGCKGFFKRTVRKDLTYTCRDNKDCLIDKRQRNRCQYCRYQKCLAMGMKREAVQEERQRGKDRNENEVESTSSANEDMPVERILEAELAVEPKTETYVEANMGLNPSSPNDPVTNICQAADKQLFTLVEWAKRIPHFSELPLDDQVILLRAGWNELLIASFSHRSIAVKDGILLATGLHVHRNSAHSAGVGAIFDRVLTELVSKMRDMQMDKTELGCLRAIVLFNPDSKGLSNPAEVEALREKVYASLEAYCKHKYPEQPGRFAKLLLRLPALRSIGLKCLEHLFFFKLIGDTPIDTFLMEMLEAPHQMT

[4] = molecular target: Thyroid hormone receptor beta (Homo sapiens) (UniProt P10828); assay: qHTS assay for small molecule agonists of thyroid hormone receptor beta signaling (AID 588545; calls by dose curve;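 note: 0% = DMSO only and 100% = 10 nM T3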); details: TR-UAS-bla GripTite HEK 293, beta-lactamase ratio, agonist mode, 18 h; series mostly up to 76.7 µM
Chain of Thyroid hormone receptor beta (Homo sapiens) (P10828 whole entry, looked up): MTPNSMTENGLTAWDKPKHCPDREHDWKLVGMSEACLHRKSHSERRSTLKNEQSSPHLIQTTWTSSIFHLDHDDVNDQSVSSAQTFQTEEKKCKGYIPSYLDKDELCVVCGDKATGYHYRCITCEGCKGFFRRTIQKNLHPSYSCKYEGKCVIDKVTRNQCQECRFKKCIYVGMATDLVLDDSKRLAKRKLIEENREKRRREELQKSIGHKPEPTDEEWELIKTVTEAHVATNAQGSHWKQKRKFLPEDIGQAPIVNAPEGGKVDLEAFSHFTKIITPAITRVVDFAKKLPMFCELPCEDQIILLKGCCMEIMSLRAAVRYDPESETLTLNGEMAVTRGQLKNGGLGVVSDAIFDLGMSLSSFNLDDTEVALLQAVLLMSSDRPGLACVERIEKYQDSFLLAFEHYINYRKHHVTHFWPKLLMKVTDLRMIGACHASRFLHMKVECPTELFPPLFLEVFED
How it was run: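 TR-UAS-bla-GripTite HEK 293 cells in medium with 2% charcoal/dextran FBS, 0.1 mM NEAA and 1 mM sodium pyruvate were treated with titrated compounds for 18 hrs at 37 C. Beta-lactamase reporter was read with CCF4 dye (ex 405, em 460/530 nm); EC50 from Hill fits.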

[5] = qHTS assay for small molecule antagonists of retinoid X receptor alpha signaling (AID 588546; active = well fitted inhibition curve with a large enough effect in the signal ratio, with a control signal flat, not every such curve was filed as active; the % refers to the signal ratio;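 note: cells stimulated with 9-cis-retinoic acid as agonist; % is set by controls: 0 for no effect and ±100 for the full control effect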); details: HEK293T RXRa-UAS-bla, beta-lactamase ratio, antagonist mode; measured here: W530 green channel, cytotoxicity proxy
How it was run: (§1)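 Beta-lactamase reporter inhibition, read as CCF4 fluorescence ratio (ex 405, em 460/530 nm) after 2 h at RT. HEK293T UAS-bla cells, 2500/well, were stimulated with 9-cis-RA at 500 or 100 nM final alongside test compound for 18 h at 37 C.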

[6] = molecular target: Retinoic acid receptor RXR-alpha (Homo sapiens) (UniProt P19793); assay: as above; details: HEK293T RXRa-UAS-bla, beta-lactamase ratio, antagonist mode
How it was run: as §1

[7] = molecular target: Luciferin 4-monooxygenase (Photinus pyralis) (UniProt P08659); assay: Biochemical firefly luciferase enzyme assay for NPC (AID 624030);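 note: purified P. pyralis luciferase at 10 nM with luciferin and ATP substrate; 0% = DMSO and -100% = full luciferase inhibition by PTC124 control; nearly all actives have a fitted effect of over 70% in size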; details: purified P. pyralis luciferase, luminescence, 5 min; series mostly up to 58.6 µM
Chain of Luciferin 4-monooxygenase (Photinus pyralis) (P08659 whole entry, looked up): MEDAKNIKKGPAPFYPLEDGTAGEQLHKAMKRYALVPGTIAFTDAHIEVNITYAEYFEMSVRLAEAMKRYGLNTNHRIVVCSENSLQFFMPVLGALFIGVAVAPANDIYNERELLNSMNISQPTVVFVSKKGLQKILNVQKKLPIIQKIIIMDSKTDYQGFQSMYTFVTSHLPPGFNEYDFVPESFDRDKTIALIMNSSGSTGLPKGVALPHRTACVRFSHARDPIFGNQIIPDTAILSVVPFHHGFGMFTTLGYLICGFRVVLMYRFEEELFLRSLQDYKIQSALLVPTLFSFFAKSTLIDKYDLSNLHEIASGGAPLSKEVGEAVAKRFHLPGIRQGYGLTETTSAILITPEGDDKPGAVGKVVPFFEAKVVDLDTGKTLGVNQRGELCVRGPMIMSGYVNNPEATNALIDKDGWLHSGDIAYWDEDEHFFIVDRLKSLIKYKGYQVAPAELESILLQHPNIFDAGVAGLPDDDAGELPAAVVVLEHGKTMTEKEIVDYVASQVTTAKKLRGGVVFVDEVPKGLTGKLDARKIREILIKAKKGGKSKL
How it was run: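 Counter-screen for direct inhibition of the luciferase enzyme by approved-drug library compounds, run at 10 nM enzyme in 50 mM Tris acetate (final). Luminescence was read within 5 min of enzyme-buffer addition and normalized to PTC124 versus DMSO (0%).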

[8] = qHTS assay for small molecule activators of the nuclear factor-kappa B (NF-kB) signaling pathway (AID 651749; active = well fitted activation curve with a large enough effect in the signal ratio; the % refers to the signal ratio; note: % of control where 0% means no effect); details: NF-kB-bla ME-180 cells, beta-lactamase FRET ratio, 16 h; activation: stronger effect = higher value
How it was run: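 Human ME-180 cervical cells with an NF-kB-bla construct; compounds added via 23 nL pin transfer, DMSO as vehicle; incubation 16 hr. Reporter activity measured by FRET disruption.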

[9] = molecular target: Peroxisome proliferator-activated receptor alpha (Homo sapiens) (UniProt Q07869); assay: qHTS assay for small molecule agonists of the peroxisome proliferator-activated receptor alpha (PPARalpha) signaling pathway (AID 651778); details: PathHunter PPARalpha complementation, chemiluminescence, 6 h; stronger effect = higher value; note: % of control where 0% means no effect
Chain of Peroxisome proliferator-activated receptor alpha (Homo sapiens) (Q07869 whole entry, looked up): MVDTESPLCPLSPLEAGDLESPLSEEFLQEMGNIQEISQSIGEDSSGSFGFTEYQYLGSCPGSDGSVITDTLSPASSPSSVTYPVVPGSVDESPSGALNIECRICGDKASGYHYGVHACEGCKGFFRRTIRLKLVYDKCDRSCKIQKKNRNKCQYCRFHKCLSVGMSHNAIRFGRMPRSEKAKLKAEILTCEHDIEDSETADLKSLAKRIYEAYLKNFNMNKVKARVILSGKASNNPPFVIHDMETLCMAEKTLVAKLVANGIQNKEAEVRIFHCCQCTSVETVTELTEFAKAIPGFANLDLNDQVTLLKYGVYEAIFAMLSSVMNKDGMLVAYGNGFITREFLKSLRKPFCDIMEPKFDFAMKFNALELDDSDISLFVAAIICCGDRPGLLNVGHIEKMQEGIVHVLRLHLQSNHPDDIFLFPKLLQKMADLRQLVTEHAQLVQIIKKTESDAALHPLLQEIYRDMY
How it was run: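 Cells plated at 2,000/well and held overnight at 37 C, 5% CO2, then compound added by pin tool for 6 hr; after PathHunter detection reagent and 60 min at room temperature, chemiluminescence from enzyme complementation was read.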

[10] = qHTS assay for small molecule agonists of the antioxidant response element (ARE) signaling pathway measured by Nrf2-dependant transcriptional activity (AID 720636; active = well fitted curve in the direction sought with a large enough effect in the repeat runs; an effect the other way counts as inactive or inconclusive;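 note: HepG2 cells with an ARE-driven luciferase reporter; % of control where 0% means no effect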); details: ARE-luc HepG2, Nrf2 luciferase reporter, 16 h; series mostly up to 92.4 µM
How it was run: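 HepG2 ARE-luc reporter line, 1% dialyzed FBS; 6 hr attachment at 37 C, compound pinned in, 16 hr at 37 C/5% CO2; ONE-Glo, 30 min RT, luminescence read.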

[11] = qHTS assay for small molecule agonists of the antioxidant response element (ARE) signaling pathway measured by Nrf2-dependant transcriptional activity - cell viability counter screen (AID 720653; active = well fitted curve in the direction sought with a large enough effect in the repeat runs; an effect the other way counts as inactive or inconclusive; note: % is set by controls: 0 for no effect and ±100 for the full control effect); details: ARE-bla HepG2 viability, CellTiter-Glo ATP luminescence, 16 h; max response: stronger effect = lower value
How it was run: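 ARE-bla HepG2 cells (2,000/well) rested 5 hrs at 37C/5% CO2, then exposed to compounds in DMSO for 16 hrs. Viability was read in the same wells as intracellular ATP by luminescence, 30 min at room temperature after reagent addition.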

[12] = qHTS Assay for Identifying Gametocytocidal Compounds (AID 743244);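 note: % is set by controls: 0 for no effect and ±100 for the full control effect; actives lower the fluorescent signal which means gametocytes are killed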; details: P. falciparum 3D7 stage III-V gametocytes, alamarBlue, 72 h; max response: stronger effect = lower value
How it was run: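 P. falciparum 3D7 stage III–V gametocytes (20,000 cells/well) were exposed to compounds for 72 h at 37 °C, 5% CO2. AlamarBlue was then added for 24 h; decreased resorufin fluorescence (Ex 525/Em 598 nm) indicated loss of viability.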

[13] = qHTS assay for cell viability of HEK293 cells (AID 743288); details: ATP luminescence (CellTiter-Glo), 18 h; max response: stronger effect = lower value; note: % is set by controls: 0 for no effect and ±100 for the full control effect; nearly all actives have a fitted effect of over 50% in size
How it was run: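 After 18 h compound exposure at 37 C, parental HEK293 cells (2,000/well) are lysed with CellTiter-Glo and luminescence is read following 30 min at room temperature.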

[14] = qHTS assay for cell viability of the p53RE-bla HCT-116 cell line (AID 743292); details: p53RE-bla HCT-116 viability, ATP luminescence, 16 h; series mostly up to 95 µM; note: % is set by controls: 0 for no effect and ±100 for the full control effect; nearly all actives have a fitted effect of over 55% in size
How it was run: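 Luminescent ATP quantitation (CellTiter-Glo) served as the viability read-out; reagent was added after 16 h compound exposure at 37 C and read after 30 min at room temperature. Cells: p53RE-bla HCT-116, 4,000 per well.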

[15] = P-glycoprotein substrates identified in KB-8-5-11 adenocarcinoma cell line, qHTS therapeutic library screen (AID 1346987); details: KB-8-5-11 (P-gp overexpressing) viability, CellTiter-Glo, 72 h; series mostly up to 44.5 µM; note: % is set by controls: 0 for no effect and ±100 for the full control effect; nearly all actives have a fitted effect of over 65% in size
How it was run: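 Luminescence from CellTiter-Glo, read 5 min after addition, quantified survival of KB-8-5-11 (P-gp-overexpressing) cells exposed to compounds for 72 h. AC50 was derived from concentration-response curves.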

[16] = Primary qHTS for Huh7 cytotoxicity: counterscreen for inhibitors of MERS-S pseudotyped particle cell entry (AID 1479147; calls by dose curve); details: cell viability read-out; series mostly up to 57.1 µM
[17] = Primary qHTS for inhibitors of MERS-S pseudo-typed particle cell entry (AID 1479149; calls by dose curve; note: nearly all actives have a fitted effect of over 60% in size); details: MERS-S pseudotyped particle entry, luciferase; series mostly up to 57.1 µM
[18] = Primary qHTS for Vero E6 cytotoxicity: counterscreen for inhibitors of SARS-S pseudo-typed particle cell entry (AID 1479150; calls by dose curve); details: cell viability; series mostly up to 57.1 µM
[19] = Primary qHTS to identify inhibitors of SARS-CoV-2 cell entry (AID 1645846; calls by dose curve; note: nearly all actives have a fitted effect of over 45% in size); details: SARS-CoV-2 pseudovirus cell entry assay, luminescence; activity change, negative = inhibition: at 57.1 µM (top of the series) unless noted; series mostly up to 57.1 µM
How it was run: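 Luminescence readout (Bright-Glo luciferase) 48 h after pseudoparticle addition. HEK293-ACE2 cells, 1500/well; compound pre-incubation 1 h; Normalized to spike PP and bald PP.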

[20] = molecular target: Glutathione peroxidase 1 (Homo sapiens) (UniProt P07203); assay: Primary qHTS Assay for Inhibitors of Recombinant Selenoprotein Glutathione Peroxidase 1 (GPX1) (AID 1845191); details: recombinant GPX1, GR-coupled NADPH fluorescence, 15 min; series mostly up to 48.8 µM; note: nearly all actives have a fitted effect of over 65% in size
Chain of Glutathione peroxidase 1 (Homo sapiens) (P07203 whole entry, looked up): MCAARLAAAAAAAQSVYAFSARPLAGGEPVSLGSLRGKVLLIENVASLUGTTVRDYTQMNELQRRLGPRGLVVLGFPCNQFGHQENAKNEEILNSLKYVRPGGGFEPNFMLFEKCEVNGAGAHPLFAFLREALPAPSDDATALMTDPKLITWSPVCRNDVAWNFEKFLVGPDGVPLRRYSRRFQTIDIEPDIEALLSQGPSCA
How it was run: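 GPX1 10 nM, GR 100 nM, GSH 1 mM, NADPH 0.5 mM, CHP 0.5 mM (final). 30-min cpd preincubation, RT. Ex340/Em450 read t=0, t=15 min.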

[21] = molecular target: Phospholipid hydroperoxide glutathione peroxidase GPX4 (Homo sapiens) (UniProt P36969); assay: Primary qHTS Assay for Inhibitors of Recombinant Selenoprotein Glutathione Peroxidase 4 (GPX4) (AID 1845192); details: recombinant GPX4, GR-coupled NADPH fluorescence, 15 min; series mostly up to 50 µM; note: % is set by controls: 0 for no effect and ±100 for the full control effect; nearly all actives have a fitted effect of over 65% in size
Chain of Phospholipid hydroperoxide glutathione peroxidase GPX4 (Homo sapiens) (P36969 whole entry, looked up): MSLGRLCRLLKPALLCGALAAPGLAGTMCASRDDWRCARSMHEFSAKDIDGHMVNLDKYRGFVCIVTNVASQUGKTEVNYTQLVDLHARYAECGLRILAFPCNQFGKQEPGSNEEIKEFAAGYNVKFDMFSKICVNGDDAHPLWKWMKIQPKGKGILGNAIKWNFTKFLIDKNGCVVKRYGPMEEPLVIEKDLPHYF
How it was run: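 qHTS, GR-coupled: GPX4 200 nM + cpd 30 min RT → GSH 1 mM, NADPH 0.5 mM, GR 100 nM → CHP 0.5 mM start; fluor 340/450 at t0 and t15 min; no-enzyme wells as control.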

KB-3-1 = assay: Cytotoxic Profiling of Annotated Libraries Using Quantitative High-Throughput Screening (AID 1296008); details: Five cell lines viability, CellTiter-Glo ATP luminescence, 48-72 h; max response: stronger effect = lower value; note: % is set by controls: 0 for no effect and ±100 for the full control effect; nearly all actives have a fitted effect of over 60% in size
How it was run: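 Compounds were pin-transferred onto cells and incubated 48 or 72 hr at 37 degree Celsius, 95% humidity. CellTiter-Glo was added, plates sat 10 min at room temperature, then ATP-coupled luminescence was imaged as the viability read-out.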

[22] = Drug repurposing screens with cells derived from glioblastoma tumor samples (AID 1345199); details: GBM patient neurospheres viability, ATP luminescence, 48 h; Potency: tumour line A; series mostly up to 45.9 µM; note: % is set by controls: 0 for no effect and ±100 for the full control effect; nearly all actives have a fitted effect of over 40% in size
How it was run: (§2)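 Primary testing used CD133+ neurospheres from four GBM patients, seven concentrations, 48 h exposure and ATP-based viability; confirmation added three slower-growing patient lines.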

astro = assay: as above; details: viability, ATP luminescence, 48 h; series mostly up to 45.9 µM
How it was run: as §2

[23] = molecular target: Nuclear receptor subfamily 1 group I member 2 (Rattus norvegicus) (UniProt Q9R1A7); assay: qHTS assay for small molecule activators of the rat pregnane X receptor (rPXR) signaling pathway (AID 651751; call rule not given here; note: 0% is about no effect); details: rPXR reporter cells, luciferase (One-Glo), 24 h
Chain of Nuclear receptor subfamily 1 group I member 2 (Rattus norvegicus) (Q9R1A7 whole entry, looked up): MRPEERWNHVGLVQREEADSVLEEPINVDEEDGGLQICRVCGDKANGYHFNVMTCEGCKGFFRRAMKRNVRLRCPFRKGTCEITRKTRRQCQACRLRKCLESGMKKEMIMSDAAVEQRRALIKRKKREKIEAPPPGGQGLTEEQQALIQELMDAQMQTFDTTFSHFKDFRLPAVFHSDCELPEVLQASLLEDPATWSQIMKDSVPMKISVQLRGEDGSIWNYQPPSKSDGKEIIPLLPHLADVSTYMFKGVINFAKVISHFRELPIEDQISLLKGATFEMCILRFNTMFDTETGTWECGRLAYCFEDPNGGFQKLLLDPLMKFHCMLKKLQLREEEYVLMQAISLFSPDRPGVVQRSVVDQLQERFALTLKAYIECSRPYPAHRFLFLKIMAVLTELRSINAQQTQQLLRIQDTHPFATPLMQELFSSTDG

[24] = qHTS assay for small molecule activators of the human pregnane X receptor (PXR) signaling pathway (AID 720659; call rule not given here; note: 0% is about no effect); details: DPX-2 HepG2 CYP3A4-luciferase, 24 h; series mostly up to 92.3 µM

OCCN(CCO)CCO
-6.39%: max response [2]
-16.2%: max response [5]
inactive: activation [1] -3.04% | outcome [3] | Potency [4] | max response [6] -4.54% | Potency [7] | activation [8] -1.09% | max response [9] -0.143% | Potency [10] | max response [11] -4.95% | max response [12] 5.27% | max response [13] -0.515% | outcome [14] | Potency [15] | outcome [16] | Potency [17] | outcome [18] | Potency [20] | Potency [21] | max response (KB-3-1) 0.954% | Potency [22] | Potency (astro) | max response [23] -1.5% | outcome [24]
-24%: activity change, negative = inhibition [19]

CN(C)CCO
inactive: Potency [7] | max response [12] 29.8% | Potency [15] | max response (KB-3-1) -9.6% | Potency [22] | Potency (astro)

— PubChem BioAssay (NCATS)
